From PubChem BioAssay AID2391 (Southern Research Specialized Biocontainment Screening …, 2010)
The whole screen tested about 310,000 compounds, of which about 410 (0.13%) were called active. Another 2% or so got no clear call; they are omitted. How the calls were made is not given here. Not all results are given here. Measured potencies and affinities stand elsewhere.

assay: inhibition of RSV-induced cytopathic effect – HEp-2 cells, primary 10 µM value included (AID 2391); details: at 10 µM, stronger effect = higher value

CPE inhibition, inactive:
Cc1c(C(=O)O)oc2ccc3c(c12)C(O)CC(C)(C)O3 (stereo not given) 1.72%
CCc1ccccc1NC(=O)CNC(=O)c1cc(C2CC2)nn1-c1ccccc1 -0.83%
CN(CC(=O)Nc1ccccc1Cl)C(=O)c1cc(C2CC2)nn1-c1ccccc1 1.34%
O=C(O)c1cc(C2CC2)nn1-c1ccccc1 -0.32%
CCc1ccccc1NC(=O)CN(C)C(=O)c1cc(C2CC2)nn1-c1ccccc1 0.49%
CCN(CC(=O)Nc1c(F)cccc1F)C(=O)C1CCN(C(=O)Nc2ccccc2)CC1 0.36%
O=C(NC1CCCC1)C1CC(=O)N(c2ccccc2)C1 (stereo not given) 1.22%
CS(=O)(=O)c1ccc(C(=O)OCC(=O)Nc2cccc(S(=O)(=O)N3CCCC3)c2)cc1 1.77%
O=C(CSc1nccn(-c2ccc(Br)cc2)c1=O)Nc1ccccc1F 0.04%
CSc1nc(Oc2ccc(C)cc2)cc(C(F)(F)F)n1 0.19%
CCNC(=S)N1CCN(c2nc(-c3ccc(F)cc3)cs2)CC1 2.45%
O=C(c1ccc(-c2ccccc2Cl)o1)N1CCN(S(=O)(=O)c2cccs2)CC1 0.24%
CCOC(=O)[C@H]1[C@H]2COc3cc(OC)ccc3[C@@H]2N2C(=O)CN(Cc3ccc(OC)cc3)C(=O)[C@@]12C 2.03%
COc1ccc(NC(=S)NCCN2CCC(C)CC2)cc1Cl -1.89%
CC(C)OCCCNC(=O)c1ccc2c(c1)NC(=O)c1ccccc1S2 3.89%
COc1ccc2occ(C(C)=O)c2c1 0.49%
COc1ccc(C(=O)c2coc3ccc(OC(C)=O)cc23)cc1 4.53%
CN1C=C(C(F)(F)F)C=C/C1=C(\C#N)c1nnc2n1CCCCC2 1.8%
COc1ccc(C2CCCN2C(=O)Nc2ccccc2)cc1OC (stereo not given) 2.18%
COc1ccc(CNC(=O)CCCn2nc(C)n3ccnc3c2=O)cc1 1%
C=Cn1cc[n+](CC(=O)c2cccs2)c1 0.58%
COc1ccc2[nH]cc(C(=O)CN3CCC(C)CC3)c2c1 0.91%
COc1ccc2[nH]cc(C(=O)CN3CCCCC3)c2c1 -0.42%
O=C1CCCN1c1ccc(C(=O)N(Cc2nnc(-c3ccc(Cl)cc3)o2)C2CC2)cc1 1.99%
O=C(c1ccc(Cl)c(S(=O)(=O)N2CCOCC2)c1)N(Cc1nnc(-c2ccccc2Cl)o1)C1CC1 14.6%
CC(C)CCOC(=O)C(C)Sc1n[nH]c(=O)[nH]c1=O (stereo not given) 8.79%
Cc1c(NC(=S)NC(=O)c2ccc(-c3ccc(Cl)cc3)o2)cccc1C(=O)O 53.5%
COC(=O)c1ccccc1NC(=O)c1ccc(-c2ccc(Br)cc2)o1 4.75%
Cc1ccc(NC(=S)NC(=O)c2ccc(-c3ccc(Cl)cc3)o2)c(O)c1 1.42%
O=C(O)c1ccc(NC(=S)NC(=O)c2ccc(-c3ccc(Br)cc3)o2)cc1 10.7%
Cc1cc(O)c(NC(=S)NC(=O)c2ccc(-c3ccc(Cl)cc3)o2)cc1C 11.3%
O=C(NC(=S)Nc1ccccc1O)c1ccc(-c2ccc(Cl)cc2)o1 -1.25%
O=C(N/C(=C/c1cccc([N+](=O)[O-])c1)C(=O)N1CCCCC1)c1ccco1 -0.57%
Cc1ccc(S(=O)(=O)NC(C)(C)CN2CCNCC2)cc1 -0.5%
O=C(CCCCCN1C(=O)c2cccc3cccc(c23)C1=O)N1CCOCC1 2.04%
CCCc1c(C(=O)Nc2ccc(F)cc2)cnn1-c1ccccc1 3.97%
CCCc1c(NC(=O)Nc2ccc(F)cc2)cnn1-c1ccc(Cl)cc1 4.89%
O=C(c1ccco1)N1CCN(c2ccccc2F)CC1 0.67%
CCN(CC)C(=O)N1c2ccccc2Sc2ccccc21 11.5%
CNC(=O)N1c2ccccc2C=Cc2ccccc21 0.96%
Cc1ccc(NC(=O)c2cccs2)cc1NC(=O)c1ccccc1Cl 2.07%
COc1cc(NC(=S)NC(=O)c2cc(C)cc(C)c2)ccc1NC(=O)c1cccs1 7.54%
COc1cccc(C(=O)Nc2cc(NC(=O)c3cccs3)ccc2C)c1 10.5%
COc1cc(NC(=S)NC(=O)c2c(OC)cccc2OC)ccc1NC(=O)c1cccs1 2.67%
CCCCN(C)CCNC(=O)c1cn(C)c(=O)c2c1c1ccccc1n2C 1.07%
COc1ccc(OC)c(C2C(C#N)=C(N)N(N(C)C)C3=C2C(=O)CC(C)(C)C3)c1 (stereo not given) 1.69%
Nc1ccc2nc(SCC(=O)N3CCOCC3)sc2c1 0.05%
CCN(CC)CCNC(=O)c1ccc(NC(=O)Cc2ccccc2F)cc1 -0.24%
COc1ccc(Cl)cc1NC(=O)NCc1cccnc1 2.51%
Nc1nnnn1/N=C/c1ccc(Br)cc1 7.9%
Nc1nnnn1/N=C/c1ccc(F)cc1 1.72%
O=C(COc1ccccc1[N+](=O)[O-])OCCCOC(=O)COc1ccccc1[N+](=O)[O-] 0.68%
CCN1/C(=C2\C(=O)N(C)C(=S)N2c2ccccc2)C=Cc2ccccc21 1.96%
CC1(C)Cc2cccc(OCC(=O)Nc3cccnc3)c2O1 0.28%
CC1(C)Cc2cccc(OCC(=O)Nc3nccs3)c2O1 1.37%
COc1ccc(C)cc1Nc1n[n+](-c2ccccc2)c(-c2cc(OC)c(OC)cc2Br)s1 13.7%
COC(=O)c1cc(NS(=O)(=O)c2ccc(NCc3cccnc3)c([N+](=O)[O-])c2)cc(C(=O)OC)c1 1.44%
COc1ccccc1NC(=O)N1CCN(c2ccc3nnc(-c4ccc(F)cc4)n3n2)CC1 20.8%
CCSc1ccccc1C(=O)N1CCC2(CC1)CC(=O)c1ccccc1O2 2.51%
Cc1ccccc1NC(=O)COc1cccc2c1CCNC2=O -2.82%
COc1cccc(NC(=O)COc2cccc3c2CCNC3=O)c1 -2.16%
CCOC(=O)NC(Nc1ccc(C)cn1)(C(F)(F)F)C(F)(F)F 0.51%
Cc1cccc(C(=O)NC2CCN(CC(=O)N3CCOCC3)CC2)c1 0.56%
c1ccc(-c2nnc3ccc(N4CCCC4)nn23)cc1 13.9%
O=C(c1ccc(Br)o1)N1CCN(c2ccc3nnc(-c4ccc(F)cc4)n3n2)CC1 1.21%
COc1cc(F)ccc1CN1CCC(n2nccc2NC(=O)C2CCOC2)CC1 (stereo not given) -1%
Cc1cc(C(=O)Cn2nnc3ccccc3c2=O)c(C)n1-c1c(C)n(C)n(-c2ccccc2)c1=O 2.35%
COc1ccc(-n2c(C)cc(C(=O)Cn3nnc4ccccc4c3=O)c2C)cc1 2.15%
CN(C)c1ccc(CN(CC2CCCO2)C(=O)c2cccs2)cc1 (stereo not given) -0.5%
Cn1c(=O)c2c(n(Cc3ccccc3)c1=O)NC(=O)C2CC(=O)O (stereo not given) 0.62%
Cc1ccccc1OCCC(=O)Nc1ccc2c(C)cc(=O)oc2c1 1.79%
CCC(C)n1c(SCC(=O)Nc2ccccc2C(F)(F)F)nc2ccsc2c1=O (stereo not given) 13.6%
COCCN(C(=O)C(C)C)c1nnc(-c2ccc(C)cc2)s1 1.29%
COCCN(C(=O)C1CC1)c1nnc(-c2cccc(C)c2)s1 14%
C=CCc1cccc(/C=N/NC(=O)c2ccccc2OC)c1O 4.29%
O=C(O)c1ccccc1Nc1ccccc1 2.02%
O=C(O)c1ccccc1Nc1ccccc1C(=O)O 0.65%
O=C(O)c1cc([N+](=O)[O-])ccc1Nc1ccccc1 2.12%
COc1ccc(Nc2ccccc2C(=O)O)cc1 -0.36%
O=C(NCCOc1ccccc1Cl)c1ncn[nH]1 0.27%
CSc1ccc(S(=O)(=O)NCCSC(C)(C)C)cc1 -1.64%
COc1cc(CC2COC(c3ccc(O)c(OC)c3)C2COC(C)=O)ccc1O (stereo not given) 5.55%
CCOC(=O)CCCNC(=O)CCNC(=O)c1ccc(OCCC(C)C)cc1 -2.65%
Cc1ccc(C(=O)N2CCN(c3ccc(NC(=O)c4cccs4)cc3)CC2)cc1 3.02%
Cc1ccc(OCc2cc(C(=O)NCc3cnn(-c4cccc(F)c4)c3)no2)cn1 -0.86%
Cc1nn(-c2ccccc2)c(C)c1/C=N/O 5.01%
Cc1nn(-c2ccccc2)c(C)c1/C=N/N1CCN(c2ccccc2)CC1 2.1%
CC(=O)N1c2ccccc2Nc2ccccc21 0.92%
CC(C)(C)C(=O)CC1(O)C(=O)N(Cc2ccccc2)c2ccccc21 (stereo not given) 1.23%
Cc1cc(C)cc(NC(=O)CSc2nc3ccccc3nc2N2CCCCC2)c1 -0.51%
COc1cccc(NC(=O)CSc2nc3ccccc3nc2N2CCOCC2)c1 1.87%
Cc1cccc(NC(=O)CSc2nc3ccccc3nc2N2CCCC2)c1 43.3%
COc1ccc(NC(=O)CSc2nc3ccccc3nc2N2CCCC2)cc1 5.07%
O=C(CCN1c2ccccc2Sc2ccccc21)OCC(=O)N1CCN(C(=O)c2ccco2)CC1 5.26%
Cc1cc(C)cc(NC(=O)c2ccc(CNc3c(N4CCCC4)c(=O)c3=O)cc2)c1 2.89%
